# Screens (PubChem BioAssay)
# Hits are enriched below; roughly 3% of the tested compounds scored in any of these assays.
# PTAP TSG101 blk – qHTS Assay for Iinhibitors of HIV-1 Budding by Blocking the Interaction of PTAP/TSG101 | AID 493005, 2010 | Tumor susceptibility gene 101 protein (Homo sapiens), Q99816 | 340,000 tested, under 10 active | Fluorescence polarization, FITC-PTAP peptide / Tsg101 binding | Potency, µM (titrated, usually from 115 µM), inactives show top-dose activity change, negative = inhibition, most hits filed as inhibitors; active = well fitted inhibition curve with a large enough effect in the main read-out, with a control signal flat, not every such curve was filed as active; inconclusive = small, poorly fitted or top-dose-only effect, or effect the other way, or a change in a side signal; inactive = no such curve, though single readings can be large or run the other way; note: % of control where 0% means no effect
#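 Compounds were pin-transferred onto Tsg101 binding domain (10 uM final) in HEPES pH 7.5 buffer, then FITC-PTAP peptide was added at 50 nM final. After 20 min at RT, polarization reported peptide displacement across a qHTS concentration series.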
# USP1 inh – Inhibitors of USP1/UAF1: Primary Screen; Potency, µM (top dose mostly 57.1 µM), for the others: at the highest dose activity change, negative = inhibition, hits mostly inhibitors; Ubiquitin carboxyl-terminal hydrolase 1 (Homo sapiens), O94782; actives 0.23% (n = 390,000); AID 743255, 2014; recombinant USP1/UAF1, Ub-Rhodamine cleavage fluorescence; note: % is set by controls: 0 for no effect and ±100 for the full control effect; nearly all actives have a fitted effect of over 60% in size
#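 High-throughput fluorogenic screen: 1nM USP1/UAF1 complex, Ub-Rho substrate 150nM final, 50mM HEPES pH 7.8 with 0.5mM EDTA, 0.1 mg/ml BSA, 1mM TCEP and 0.01% Tween-20.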
# VDR inh – Inhibitors of the vitamin D receptor (VDR): qHTS; Vitamin D3 receptor (Homo sapiens), P11473; VDR-SRC2-3 peptide fluorescence polarization, 2 h; actives 0.93% (n = 400,000); AID 504847, 2011; Potency, µM, without a hit: max response, negative = inhibition, usual class: inhibitors; note: % is set by controls: 0 for no effect and ±100 for the full control effect
#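 After 23 nl compound addition and a short centrifugation, plates sat for 2 hours at ambient temperature; polarization of fluorescence then indicated loss of VDR binding to peptide SRC2-3.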
# PLK1 PBD inh – qHTS for Inhibitors of PLK1-PDB (polo-like kinase 1 - polo-box domain): Primary Screen; Serine/threonine-protein kinase PLK1 (Homo sapiens), P53350; Plk1 PBD binding of FITC phosphopeptide, fluorescence polarization; Potency, µM, inactives show max response, negative = inhibition, hits mostly inhibitors; actives 2.8% (n = 360,000); AID 720504, 2013; note: series mostly up to about 57 µM; % is set by controls: 0 for no effect and ±100 for the full control effect; nearly all actives have a fitted effect of over 65% in size
# KAT2A inh – qHTS Assay for Inhibitors of GCN5L2; GCN5L2 HAT assay, ThioGlo1 CoA-SH fluorescence; AID 504327, 2011; Potency, µM (highest dose often 58.9 µM), for the others: at the top dose activity change, negative = inhibition, usual class: inhibitors; actives 0.21% (n = 390,000); note: % is set by controls: 0 for no effect and ±100 for the full control effect
# Target sequence (Q92830 whole entry, looked up): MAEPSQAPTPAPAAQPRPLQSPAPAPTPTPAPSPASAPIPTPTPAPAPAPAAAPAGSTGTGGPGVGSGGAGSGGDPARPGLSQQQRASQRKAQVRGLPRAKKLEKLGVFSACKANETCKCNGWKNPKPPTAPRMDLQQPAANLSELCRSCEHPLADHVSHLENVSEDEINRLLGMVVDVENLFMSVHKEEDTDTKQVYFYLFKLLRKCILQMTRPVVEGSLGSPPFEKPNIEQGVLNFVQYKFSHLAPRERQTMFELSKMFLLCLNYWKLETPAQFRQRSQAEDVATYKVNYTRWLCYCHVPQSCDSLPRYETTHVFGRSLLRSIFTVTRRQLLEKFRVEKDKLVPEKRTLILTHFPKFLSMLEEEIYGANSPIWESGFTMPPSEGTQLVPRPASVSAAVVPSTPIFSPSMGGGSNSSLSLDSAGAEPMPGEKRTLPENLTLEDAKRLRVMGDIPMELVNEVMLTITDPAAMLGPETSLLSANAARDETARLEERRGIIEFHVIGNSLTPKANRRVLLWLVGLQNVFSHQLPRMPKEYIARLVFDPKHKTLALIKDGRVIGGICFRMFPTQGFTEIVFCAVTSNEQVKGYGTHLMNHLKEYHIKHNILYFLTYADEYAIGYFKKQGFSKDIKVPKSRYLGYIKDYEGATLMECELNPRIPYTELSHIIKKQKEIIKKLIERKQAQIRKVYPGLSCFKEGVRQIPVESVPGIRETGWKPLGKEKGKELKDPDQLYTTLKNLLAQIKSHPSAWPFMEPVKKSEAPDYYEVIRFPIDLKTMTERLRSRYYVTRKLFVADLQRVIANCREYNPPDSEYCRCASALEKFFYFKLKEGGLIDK
#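 Preincubate 20nM GCN5L2 with compound 15 min, RT → add 50uM ThioGlo1 + 75uM H3(1-25) + 70uM acetyl-CoA → read fluorescence 0 and 20 min. Primary qHTS; fluorescent artifacts likely.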
# Starred values were filed as active, the others as inactive; u = inconclusive; x = no result given; ! = not confirmed by another sample. Unless noted, calls come from the whole dose curve; as a rule, active = well fitted curve in the direction sought with a large enough effect; inconclusive = small, poorly fitted or top-dose-only effect, or another doubt; inactive = no such curve, though single readings can be large; an effect the other way counts as inactive or inconclusive. Potency is the fitted concentration of half-maximal effect.
SMILES,PTAP TSG101 blk,USP1 inh,VDR inh,PLK1 PBD inh,KAT2A inh
CCOC(=O)c1ccc(NC(=O)c2ccc(-c3cccc(Cl)c3C)o2)cc1,x,-27%,-3%,x,-6%
Nc1nc(SCC(=O)c2ccc(F)cc2)n[nH]1,-4%,-20%,-2%,-24%,1%
Cc1cccnc1NC(=O)Cn1nc(-c2ccccc2)oc1=S,-1%,-9%,u,24µM*,-1%
CCCOc1ccc(N/C=C/C(=O)c2ccc(OC)c(OC)c2)cc1,4%,-22%,u,21µM*,-14%
O=C(Nc1ccccc1)NC1(C(=O)N2CCC(O)CC2)CCCCC1,-8%,-6%,-5%,-3%,-5%
CC(=O)Nc1cccc(NC(=S)Nc2ccc(F)c(Cl)c2)c1,-7%,-12%,-4%,30µM*,-4%
Cc1ccccc1NC(=O)Nc1nnc([C@@H]2C[C@H](O)[C@@H](CO)O2)s1,x,x,x,-4%,x
Cc1cccnc1NC(=O)Cn1nc([N+](=O)[O-])cc1C,-5%,u,1%,1%,-1%
COc1ccc(/C=N/n2cncn2)cc1COc1ccc(NC(C)=O)cc1,-6%,-9%,u,27µM*,-19%
Cc1nc2scc(C)n2c(=O)c1S(=O)(=O)Nc1ccc(N2CCOCC2)c(Cl)c1,-3%,-16%,-24%,27µM*,-1%
CC1CCCC=CC2CC(OC(=O)CN(C)C)CC2C(O)C=CC(=O)O1 (stereo unspecified),-7%,-7%,-8%,-5%,x
Cc1nnc(SCC(=O)NC(=O)NC(C)(C)C)n1N,-1%,-18%,-18%,27µM*,-5%
NC1=C(Cl)C(=O)c2ccc(S(N)(=O)=O)cc2C1=O,-3%,1.3µM*,1%,-1%,x
OCCN1CCN(C(=S)c2ccc(Br)cc2)CC1,-2%,-2%,-24%,6.7µM*,3%
C=CCn1cnc2c(nnn2Cc2ccc(F)cc2)c1=O,-6%,-18%,-8%,5%,-2%
Cc1ccc2c(c1)c1c(c(=O)n(Cc3ccccc3)c(=O)n1Cc1cccc(C(F)(F)F)c1)n2C,x,-20%,1%,x,-7%
CN(C)c1ncc2nc(-c3cc(F)cc(F)c3)c(=O)n(C[C@H]3CCCO3)c2n1,x,x,4%,x,4%
O=c1nc(SCc2c(F)cccc2Cl)nc(-c2ccc(Cl)cc2)[nH]1,-6%,-19%,-3%,21µM*,11%
Cc1cc(C)c(S(=O)(=O)ON2C(=O)c3ccccc3C2=O)cc1C,-1%,-12%,32µM*,5.3µM*,-25%
CC(Oc1cc2oc(=O)c3c(c2cc1Cl)CCC3)C(=O)NCCCN1CCOCC1 (stereo unspecified),-3%,-13%,-16%,0%,-6%
c1ccc(-c2nn[nH]n2)c(Nc2cccc3c2CCCC3)c1,x,x,40µM*,x,18µM*
O=C(O)c1ccc(COc2ccc3ccccc3c2/C=C2/NC(=O)N(Cc3ccc(F)cc3)C2=O)cc1,-2%,-8%,-5%,u,0%
Cc1c(Cl)cccc1Nc1ccccc1C(=O)O,-4%,-25%,45µM*!,-24%,-12%
CC(C)n1c(=S)[nH]c2scc(-c3cccs3)c2c1=O,-2%,-16%,8%,27µM*,18µM*
Cc1cc(C)cc(NC(=O)C(=O)NCC(c2cccnc2)N2CCOCC2)c1 (stereo unspecified),x,-13%,15%,x,-8%
COc1ccc(OC)c(Nc2nc(-c3ccc(C)cc3)nc3ccccc23)c1,x,u,15%,x,25µM*
COc1ccc(-c2c(C)n([O-])c(C)c(C)[n+]2=O)cc1,-3%,-4%,-4%,24µM*,-4%
